# According to ChEMBL document CHEMBL3988442, “University of Dundee, Small-Polar-MMV Screening Library” (2021):
# Among all 48,000 compounds or so, about 13,000 (27%) showed an effect of 50% or more. Some of the results follow.
# System: Wolbachia pipientis
# Assay: Anti-Wolbachia Cell-Based Screen
# Assay type: functional
# Set-up: scale not given: in the data most compounds retested in dose-response had high values
# Conditions: 5 µM
row,Structure (SMILES),Percent Effect [%]
1,O=C(C1COc2ccccc2C1)N(CCO)Cc1ccccc1 (centres undefined),3.539
2,N#Cc1cccc(N2CCCC3(CN(C(=O)[C@H]4CCCO4)CCO3)C2)c1 (some centres undefined),-7.794
3,COC(=O)c1ccc(NC(=O)CCc2ccncc2)c(C)c1,-3.514
4,O=S(=O)(Cc1cccc2cccnc12)NC(CO)c1ccco1 (centres undefined),-8.128
5,Cc1cc(N2CCCC(c3[nH]ncc3Cc3ccccc3)C2)nc(N)n1 (centres undefined),51.86
6,Cc1nnc2n1CCN(Cc1csc(Cc3ccccc3)n1)C2,-6.731
7,c1ccc(CCN2CCCC(c3noc(C4CC4)n3)C2)cc1 (centres undefined),-7.15
8,Cc1cnn(-c2ccc(S(=O)(=O)N(C)CC(F)F)cc2F)c1,2.178
9,CC(NC(=O)Nc1nccs1)c1ccncc1 (centres undefined),-0.7222
10,CNC(=O)c1cccc(C2CNCCN2C(=O)c2ccn(C)n2)c1 (centres undefined),140.8
11,O=C(O)C(F)(F)F.O=C(O)C(F)(F)F.O=C(O)c1cc2c(nc1-c1cncnc1)CCN(C1CCOC1)CC2 (centres undefined),-20.41
12,Cc1ccc(CNC(=O)N2CCOCC2C2CC2)cc1F (centres undefined),-8.546
13,CC1N(CC2CC2)C(=O)COC12CCN(C(=O)c1cnccn1)CC2 (centres undefined),-1.759
14,CN(C)C(=O)[C@@H]1CCO[C@@H]2CCN(CCOCc3ccccc3)C[C@H]21.O=C(O)C(F)(F)F,110
15,COCCNC(=O)C1CN(Cc2nccs2)Cc2ccnn2C1.O=C(O)C(F)(F)F.O=C(O)C(F)(F)F (centres undefined),-2.959
16,CC(=O)N1C[C@@H](F)[C@@H](OCc2nc3cc(C)c(C)cc3[nH]2)C1,-18.48
17,O=C(NCc1cccs1)C1CNCC12CCOCC2.O=C(O)C(F)(F)F (centres undefined),1.102
18,O=C(c1ccco1)N1CCCC2(CCN(CCN3CCCC3)C2=O)C1 (centres undefined),0.2637
19,CC(C)N1CC2(CCC1=O)CCN(C(=O)c1cccc(F)c1F)CC2,-11.17
20,O=S(=O)(C1CC1)N1CCOCC2(CN(c3ncccn3)CCO2)C1 (centres undefined),-5.762

row,Structure (SMILES),Percent Effect [%]
1,CNC(=O)CSc1cnn(CC(=O)Nc2cccc(Cl)c2C)c(=O)c1Cl,-42.51
2,c1nc(N2CCCC2Cn2cncn2)c2ccsc2n1 (centres undefined),-0.0676
3,O=C(CCOCC(F)(F)F)N1CCCC1c1noc(C2CC2)n1 (centres undefined),110.3
4,COc1c(C2CCCN2C(=O)c2cccc(C(N)=O)c2)c(C)nn1C (centres undefined),8.718
5,CN1CSC[C@H]1C(=O)N1CCN(Cc2cccc(Cl)c2)CC1,-11.1
6,COc1c(Cl)cc(C(=O)NCc2n[nH]c(C)n2)cc1Cl,1.914
7,Cc1nc2c(C(=O)O)cccc2n1-c1ccc(C(=O)N2CCCC2)o1,-15.07
8,CC1(Cc2ccc3c(c2)OCO3)CCCN(S(=O)(=O)N2CCCC2)C1 (centres undefined),-20.92
9,O=C(O)C(F)(F)F.O=C(O)C(F)(F)F.c1coc(CN2C[C@@H]3CN(Cc4ccoc4)CCO[C@@H]3C2)c1,116.5
10,N#Cc1cccc(NC(=O)N[C@H](CO)c2ccccc2)c1,-16.24
11,CCn1ncc(S(=O)(=O)N2CCCC3(CC=CNC3=O)C2)c1C (centres undefined),120.2
12,COc1ccncc1NCc1cscn1,0.2861
13,CCN(CC)c1ncc(Cl)c(C(=O)NC2CC2)n1,-2.852
14,COC1COC2(CCN(C(=O)c3cscn3)CC2)C1 (centres undefined),-7.766
15,Cc1n[nH]c(C)c1CCC(=O)NCC1COc2ccccc2C1 (centres undefined),-6.3
16,COC(=O)c1c(Cl)c(C)nc2onc(C)c12,101.9
17,Cc1ccccc1NC(=O)NCCn1nc(C(F)(F)F)n(C)c1=O,4.371
18,COc1ccc(CN(C)[C@@H]2CN(C(=O)c3cccs3)C[C@H]2O)cc1,-2.392
19,CNS(=O)(=O)CCNC(=O)c1coc(COc2ccc(F)cc2)n1,-18.85
20,CCn1ccnc1CN1CCN(c2nc(C)cc(OC)n2)CC1,-15.82

row,Structure (SMILES),Percent Effect [%]
1,CC[C@H](C)Nc1ncc(-c2ccn(C3CCN(C(C)=O)CC3)n2)cn1,95.97
2,CC(C)c1cc(C(=O)N2C[C@H]3CC[C@@H]2CN(Cc2cscn2)C3)no1,-2.131
3,CC(C)OCCS(=O)(=O)c1ccccc1C#N,-1.71
4,CNC(=O)C1CCCCN1C(=O)c1n[nH]c(=O)c2ccccc12 (centres undefined),98.92
5,CCN1CCNC(=O)C12CCN(C(=O)Cc1ccsc1)CC2,113.3
6,CCN1CC2(CC1=O)CN(C(=O)c1ccco1)CCN(C(=O)N(C)C)C2 (centres undefined),-10.83
7,CN(C)C(=O)c1cccnc1-c1ccc2c(c1)OCO2,-0.5608
8,Cc1nc(CCCNC(=O)C2CC(=O)N(C3CC3)C2)sc1C (centres undefined),0.5008
9,CC(CC#N)n1ccc(C(F)(F)F)n1 (centres undefined),86
10,FC(F)C(F)(F)COCc1ncnn1-c1ccc2c(c1)OCO2,-0.1872
11,COc1ccc(Oc2cc(CN)ccn2)cc1,98.96
12,O=C(CCNC(=O)C1CCCC1)NCc1cccnc1-n1cncn1,-1.584
13,Cc1nc(-c2ccccc2)sc1CNC1CCc2ncnn2C1 (centres undefined),88.63
14,C[C@]1(O)CN(CCC(N)=O)CC[C@@H]1Oc1cccc(F)c1,109.4
15,Cc1c(Cl)cccc1S(=O)(=O)NCC(O)c1cccn1C (centres undefined),9.208
16,Cc1cccc(CNC(=O)CC2CCN(C(=O)C(C)C)CC2)n1,83.92
17,NC(=O)c1ccc(NC(=O)CCN2CCCC(N3CCCC3)C2)cc1 (centres undefined),-7.492
18,Cc1csc(Nc2nccnc2C2CCCN2C(=O)C(C)C)n1 (centres undefined),0.9263
19,CN1CCO[C@@H]2CN(C(=O)c3ccc4[nH]ccc4c3)CC[C@@H]2C1.O=C(O)C(F)(F)F,-13.85
